From PubChem
Hits are enriched below; roughly 3.7% of the tested compounds scored in any of these assays.
HTT aggregate: mutant huntingtin aggregation inhibition | AID 1688 | Potency, µM (top dose mostly 46.1 µM), inactives show at the top dose activity change, negative = inhibition, hits mostly inhibitors | PC12 HttQ103-GFP aggregates, Acumen cytometry, 40 h | 220,000 compounds, 1.1% hits; also: % is scaled to controls: 0 for no effect and ±100 for the full control effect; nearly all actives have a fitted effect of over 60% in size
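Ecdysone-promoter PC12 model expressing HTT exon 1 Q103 fused to GFP, induced by tebufenozide at 100 nM final. Compounds titrated; aggregates sized 1–25 µm scored on a 488 nm laser cytometer.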
HTT cytoprotect: protects HTT-Q103 PC12 cells, measured by ATP. AID 1471. PC12 HTT-Q103 induced, cytoprotection, ATP luminescence, 40 h. 230,000 compounds, 0.14% hits. Potency, µM (titrated, usually from 56.4 µM), for inactives: cytoprotection (ATP increase), hits mostly activators; also: % of control where 0% means no effect; nearly all actives have a fitted effect of over 45% in size
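Quantitative HTS on tebufenozide-induced (100 nM) PC12 cells expressing HTTQ103 exon 1–GFP; compounds tested as a concentration series; survival measured via cellular ATP.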
Tau fibril ThT: inhibitors of human tau fibril formation, thioflavin T binding; P10636; recombinant tau K18 P301L, heparin-induced fibrillization, ThT fluorescence; Potency, µM (top dose mostly 57.4 µM), without a hit: at the top dose activity, negative = inhibition, hits mostly inhibitors; 270,000 compounds, 2.1% hits; AID 1460; also: % is scaled to controls: 0 for no effect and ±100 for the full control effect; nearly all actives have a fitted effect of over 55% in size
Target sequence (P10636 561-689 P618L limits assumed): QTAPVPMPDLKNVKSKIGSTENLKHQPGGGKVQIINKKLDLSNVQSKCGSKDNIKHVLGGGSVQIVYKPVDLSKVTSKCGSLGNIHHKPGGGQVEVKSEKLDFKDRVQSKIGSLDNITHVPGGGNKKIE
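Aggregation was driven by heparin (20 uM final) acting on recombinant tau […] bearing P301L in 100 mM sodium acetate pH 7; fibrils were detected with Thioflavin T.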
Tau fibril FP: inhibitors of human tau fibril formation; P10636; 280,000 compounds, 0.39% hits; Potency, µM (top dose mostly 57.7 µM), without a hit: top-dose activity, negative = inhibition, hits mostly inhibitors; K18 P301L tau heparin fibrillization, Alexa594 FP, 6 h; also: % is scaled to controls: 0 for no effect and ±100 for the full control effect; nearly all actives have a fitted effect of over 55% in size
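Compound effects on tau fibrillization are measured by Alexa 594 fluorescence polarization (ex 555, em 632 nm). K18 P301L tau is used at 15 uM with 0.24 uM labeled tracer, and 20 uM heparin induces aggregation over 6 hr at 37 C.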
Tau fluor counter: counter-screen for tau fibril formation inhibitors | tau K18 P301L Alexa594 fluorescence, heparin fibrillization | Potency, µM (doses to about 57.7 µM), inactives show at the highest dose activity change, negative = decrease | 280,000 compounds, 0.93% hits; also: % is scaled to controls: 0 for no effect and ±100 for the full control effect; nearly all actives have a fitted effect of over 55% in size
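Human tau K18 P301L (15 uM unlabeled, 0.24 uM Alexa 594-labeled) in 100 mM sodium acetate pH 7 with 20 uM heparin, 6 hr at 37 C. ThT 30 uM added, 1 hr ambient; Alexa 594 FP and total fluorescence read at 555/632 nm.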
An asterisk follows results filed as active; ! = not active in a repeat; [ ] = remark or other dose. Calls follow the shape of the dose curve; as a rule, active = well fitted curve in the direction sought with a large enough effect; inconclusive = small, poorly fitted or top-dose-only effect, or another doubt; inactive = no such curve, though single readings can be large; an effect the other way counts as inactive or inconclusive. Potency is read from the fitted curve at half-maximal effect.

For O=C(O)c1cc(O)c2c(c1)[C@H]([C@H]1c3cc(C(=O)O)cc(O)c3C(=O)c3c(O[C@@H]4OC(CO)C(O)C(O)C4O)cccc31)c1cccc(O[C@@H]3OC(CO)C(O)C(O)C3O)c1C2=O (stereo partly specified) the results were HTT aggregate 9%, HTT cytoprotect -76%, Tau fibril ThT 22µM*, Tau fibril FP inconclusive and Tau fluor counter inconclusive.
COc1ccccc1OCC(=O)Nc1ccc(N2CCCCC2)cc1 was read as HTT aggregate -10%, HTT cytoprotect -6%[10 µM], Tau fibril ThT -19%, Tau fibril FP 5% and Tau fluor counter -20%.
For O=C(Nc1ccccc1Cl)Nc1ccccc1Cl the results were HTT aggregate -32%[9.22 µM], HTT cytoprotect 4%[10 µM], Tau fibril FP 0% and Tau fluor counter -12%.
`CCOc1ccc(N(CC(=O)Nc2ccccc2CC)S(=O)(=O)c2c(C)noc2C)cc1` gave Tau fibril ThT -9%, Tau fibril FP -13% and Tau fluor counter -28%.
COc1cccc(CNC(=O)CSc2ncc(S(=O)(=O)c3ccc(C)c(Cl)c3)c(=O)[nH]2)c1 was read as Tau fibril ThT 6%, Tau fibril FP 2% and Tau fluor counter 5%.
For CC1=C(C#N)C(=O)NC(=O)/C1=C/c1ccc(-c2ccc(S(N)(=O)=O)cc2)o1 the results were HTT aggregate inconclusive, HTT cytoprotect -26%, Tau fibril ThT 16µM*, Tau fibril FP -18% and Tau fluor counter inconclusive.
Screening O=C(N/N=C/c1ccc(O)cc1)c1cccc(N/N=C/c2ccc(O)cc2)c1 returned HTT aggregate -7%[9.22 µM], HTT cytoprotect -14%[10 µM], Tau fibril ThT 5µM*, Tau fibril FP 5% and Tau fluor counter 14µM*[quencher].
Screening CCOC(=O)CSc1nc2cc(OC)ccc2cc1C#N returned HTT aggregate -25%, HTT cytoprotect -22%, Tau fibril ThT 5µM*, Tau fibril FP 10% and Tau fluor counter inconclusive.
For C#CCCCO/N=C1/C[C@@H](O)[C@@H](O)[C@@H]2[C@@H]3C(=O)N(C(C)(C)C)C(=O)[C@H]3CC[C@H]12 the results were HTT cytoprotect -5%[10 µM], Tau fibril ThT -2%[11.5 µM], Tau fibril FP 1%[11.6 µM] and Tau fluor counter -2%[11.6 µM].
`COc1ccc(-n2c(NC(=O)c3ccc(Br)o3)c(C#N)c3nc4ccccc4nc32)cc1` gave HTT aggregate -21%, HTT cytoprotect -65%, Tau fibril ThT 14µM*, Tau fibril FP -12% and Tau fluor counter inconclusive.
For Cc1cc(C)c2c(SCc3ccc(Cl)cc3Cl)nc(N)nc2n1 the results were HTT cytoprotect 0%[10 µM].
`CCOc1cc(C(c2c(C)[nH][nH]c2=O)c2c(C)[nH][nH]c2=O)ccc1OC(=O)c1cccc([N+](=O)[O-])c1` gave HTT aggregate 12%, HTT cytoprotect -14%, Tau fibril ThT inconclusive, Tau fibril FP -8% and Tau fluor counter inconclusive.
Screening CCOc1ccccc1NC1=C(Cl)C(=O)N(Cc2ccccc2)C1=O returned HTT aggregate -7%, HTT cytoprotect -2%, Tau fibril ThT inconclusive, Tau fibril FP 1% and Tau fluor counter -28%.
COCCNC(=O)CCCn1c(SCc2ccccc2C)nc2c(sc3ccccc32)c1=O was read as Tau fibril ThT 0%, Tau fibril FP -1% and Tau fluor counter -4%.
Screening CCOc1ccc2nc3cc(N=Nc4ccc(N)nc4N)ccc3c(N)c2c1 returned HTT cytoprotect -3%[10 µM].
Screening CCC1=C[C@@H]2CN(C1)Cc1c([nH]c3ccccc13)[C@@](C(=O)OC)(c1cc3c(cc1OC)N(C)[C@@H]1[C@@](O)(C(=O)OC)[C@H](OC(C)=O)[C@]4(CC)C=CCN5CC[C@]31[C@@H]54)C2 returned HTT aggregate 5.6µM* and HTT cytoprotect -98%.
Screening COc1cc(Cl)c(S(=O)(=O)NCCc2c(C)[nH]c3c(C)cccc23)cc1Cl returned Tau fibril ThT inconclusive, Tau fibril FP 22% and Tau fluor counter 16µM*[quencher].
COc1cc(NC(=O)Nc2ccccc2OC)c(OC)cc1NC(=O)CN1CCCCC1 was read as HTT aggregate 16%, HTT cytoprotect -29%, Tau fibril ThT inconclusive, Tau fibril FP inconclusive and Tau fluor counter inconclusive.
Screening CCn1c2ccccc2c2nnc(NN)nc21 returned HTT aggregate -8%, HTT cytoprotect -23%[10 µM], Tau fibril ThT 14µM*, Tau fibril FP inconclusive and Tau fluor counter -11%.
`COc1cccc2c1C(=O)c1c(O)c3c(c(O)c1C2=O)C[C@@](O)(C(C)=O)C[C@@H]3O[C@H]1C[C@H](N)[C@H](O)[C@H](C)O1` gave HTT aggregate 2.2µM*!, HTT cytoprotect -142%, Tau fibril ThT 4µM*, Tau fibril FP 25µM* and Tau fluor counter -10%.
For O=C(Cn1sc2ccccc2c1=O)NC12CC3CC(CC(C3)C1)C2 the results were HTT aggregate 11%, HTT cytoprotect -109%, Tau fibril ThT 16µM*, Tau fibril FP 20µM* and Tau fluor counter -28%.
For COc1ccccc1C[C@@H](Cc1nc2ccccc2[nH]1)c1nc2ccccc2[nH]1 the results were HTT cytoprotect 2%.
Screening O=C(O)Cn1c(=O)oc2cc(S(=O)(=O)N3CCOCC3)ccc21 returned HTT cytoprotect -10%.
For CC(C)COC[C@H](CN(Cc1ccccc1)c1ccccc1)N1CCCC1 the results were HTT cytoprotect 8%[17.1 µM].
`O=C(Nc1nc2c(F)cccc2s1)c1ccc(S(=O)(=O)N2CCCc3ccccc32)cc1` gave Tau fibril ThT 6%, Tau fibril FP -8% and Tau fluor counter -1%.
Screening CCn1c(O)c(/C=C2\C=Nc3ccccc32)sc1=O returned HTT aggregate 0%, Tau fibril ThT -14%, Tau fibril FP 5% and Tau fluor counter -25%.
CC(C)(C)c1ccc(-c2nnc(SCCC#N)n2C2CCCC2)cc1 was read as HTT aggregate 11µM*, HTT cytoprotect 26%[1.9 µM], Tau fibril ThT -9%, Tau fibril FP 2% and Tau fluor counter -15%.
`COc1cc(/C=C\c2ccc(OC)cc2OC)cc(OC)c1` gave HTT cytoprotect -36%, Tau fibril ThT inconclusive, Tau fibril FP 2% and Tau fluor counter inconclusive.
For Cc1ccc(-n2nc(C(=O)N(C)Cc3ccccc3)c3c4ccccc4n(C)c3c2=O)cc1 the results were Tau fibril ThT -14%, Tau fibril FP -17% and Tau fluor counter -22%.
`NC1=NS(=O)(=O)NC1c1ccc(F)cc1` (stereo unspecified) gave HTT aggregate -3%, HTT cytoprotect 3.5µM*, Tau fibril ThT 1%, Tau fibril FP 14% and Tau fluor counter 4%.
